hgDAF12 agonist – agonists of H. glycines DAF-12 nuclear receptor; activation, % at 6.8 µM; HEK293 GAL4-hgDAF12 UAS-luciferase reporter, agonist luminescence; normalized to butyrate control; hit rate 1.8% among 370,000; AID 687014;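 active = activation above a cutoff set at the mean of all screened compounds plus 3 SD, cut at about 10% in these data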
hcDAF12 agonist – activates DAF-12 receptor from parasite H. contortus | HEK293 hcDAF-12 lit1-tk-luc reporter, luminescence; 0% DMSO, 100% Δ7-dafachronic acid | AID 652067 | hit rate 1.4% among 370,000 | activation, % at 6.8 µM;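 active = activation above the mean of all tested compounds plus 3 SD, cut at about 5.5% in these data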
DAX1 inh-1 – inhibitors of DAX1 repression of SF-1 activated StAR promoter. HEK293T StAR-luciferase reporter, SF-1/DAX-1 repression relief. inhibition, % at 6.8 µM. hit rate 1.1% among 370,000. AID 652010;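 active = inhibition above the mean over all tested compounds plus 3 SD, cut at about 3.6% in these data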;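 note: higher inhibition means more luminescence from relief of DAX-1 repression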
SMARCA2 activ – SMARCA2 function activation, primary screen | activation, % at 9.1 µM | hit rate 1% among 370,000 | AID 652017 | MG213 cells, MMTV-luciferase reporter, dexamethasone, overnight; in the data active = activation above about 7.8%
DAX1 inh-2 – inhibits human nuclear receptor DAX1; P51843; HEK293 Gal4-DAX1 luciferase reporter, luminescence; inhibition, % at 6.75 µM; hit rate 0.99% among 340,000; AID 504766;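 active = inhibition above the mean over all tested compounds plus 3 SD, cut at about 4.2% in these data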;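 note: inhibition shows as a rise in luminescence from relieved DAX1 repression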
Target sequence (P51843 207-470 limits assumed): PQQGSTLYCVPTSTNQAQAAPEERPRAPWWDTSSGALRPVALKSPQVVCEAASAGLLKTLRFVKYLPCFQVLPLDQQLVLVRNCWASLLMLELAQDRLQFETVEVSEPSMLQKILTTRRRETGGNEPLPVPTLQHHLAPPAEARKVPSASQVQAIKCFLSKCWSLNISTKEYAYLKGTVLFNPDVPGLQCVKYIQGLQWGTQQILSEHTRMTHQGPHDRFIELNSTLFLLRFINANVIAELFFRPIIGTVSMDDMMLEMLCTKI
ssDAF12 agonist – activators of S. stercoralis DAF-12 nuclear receptor; activation, % at 6.8 µM; HEK293 ssDAF-12/GRIP1 lit1-tk-luc reporter, luminescence; % of 3 µM dafachronic acid response; AID 652126; hit rate 1% among 370,000;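 active = activation above the mean over all tested compounds plus 3 SD, cut at about 0.9% in these data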
LXRb hcDAF ctr – counter-screen for hcDAF-12 agonists: agonists of human LXR-beta. shares compounds with hcDAF12 agonist. HEK293 Gal4-LXR tk-luc reporter, luminescence, 24 h; normalized: DMSO 0%, positive control 100%. activation, % at 6.8 µM. 3,400 tested, under 10 active;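 active = mean percent activation of the reporter above a cutoff set as the average over tested compounds plus their standard deviation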
hcDAF12 ag – confirmation of H. contortus DAF-12 agonists | activation, % at 6.8 µM | shares compounds with hcDAF12 agonist | HEK293 hcDAF-12 lit1-tk-luc reporter, luminescence; % of Δ7-dafachronic acid response | hit rate 61% among 3,400;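 active = mean activation across triplicate tests above the threshold derived from the earlier primary screen, cut at about 5.5% in these data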
hgDAF12 ag – confirmation of H. glycines DAF-12 agonists. shares compounds with hgDAF12 agonist. HEK293 GAL4-hgDAF12 luciferase reporter, agonist mode; percent of butyrate response. activation, % at 6.8 µM. hit rate 80% among 3,300. AID 743050;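 active = mean activation over triplicate wells above the hit cutoff derived from the earlier primary screen, cut at about 11% in these data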
LXR ag 2 – activates human LXR-beta, counter-screen for DAF-12 agonists; shares compounds with hgDAF12 agonist; HEK293 Gal4-LXR luciferase reporter, 24 h; activation, % at 6.8 µM; 3,300 tested, under 10 active;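 active = mean activation of the triplicate above a set limit carried over from the primary screen, none filed active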
Hits are given with their value; n = inactive; x = not tested or not shown. Compounds with a hit are over-represented: about 4.8% of the library has one in this group of screens.

SMILES	hgDAF12 agonist	hcDAF12 agonist	DAX1 inh-1	SMARCA2 activ	DAX1 inh-2	ssDAF12 agonist	LXRb hcDAF ctr	hcDAF12 ag	hgDAF12 ag	LXR ag 2
Cc1ccc2nsnc2c1NC(=O)c1sc2ccccc2c1Cl	n	n	n	n	n	n	x	x	x	x
O=C(Nc1ccc(Cl)c(Cl)c1)c1ccc2c(c1)OCO2	19	9.7	n	n	n	3.0	n	7.2	22	n
Cc1cc2nc(-c3ccc(SCC(=O)Nc4ccc5c(c4)OCCO5)nc3)[nH]c2cc1C	15	7.3	n	n	n	n	n	n	15	n
Cc1nn(-c2ccc3ccccc3c2)c(=O)c2ccccc12	16	12	n	n	n	1.7	n	8.5	15	n
CC(=Nc1cccc(C)c1)c1sc2ccccc2c1O	14	15	n	7.9	n	4.0	n	13	25	n
O=C(/C=C/c1ccccc1Cl)Nc1ccccc1	20	16	n	n	x	2.6	n	16	25	n
O=[N+]([O-])c1cccc(-c2csc(Nc3ccccc3)n2)c1	14	6.8	n	n	n	0.9	n	8.0	17	n
CC1(C(=O)NCC2CC2)CCN1C(=O)C/C=C/c1ccccc1 (stereo not given)	n	n	n	n	x	n	x	x	x	x
CSc1nc2ccc(NC(=O)c3ccc(F)c(F)c3)cc2s1	n	n	n	n	n	n	x	x	x	x
Cc1ccccc1-c1cccc2c3c([nH]c12)[C@@H]1C[C@H]2[C@@H](CN1CC3)[C@H](C)ON2C	n	n	n	n	x	n	x	x	x	x
COc1cccc2cc(-c3ccccc3)oc12	n	n	n	n	x	n	x	x	x	x
CC(=O)Cc1nsc(Nc2ccccc2)n1	n	n	n	n	n	n	x	x	x	x
Oc1ccc(N=Nc2ccc3ccccc3c2)cc1	16	7.1	n	n	n	n	n	n	20	n
CC(Cc1ccccc1)NC(=O)/C=C/c1ccc([N+](=O)[O-])cc1 (stereo not given)	n	n	n	n	n	n	x	x	x	x
CCc1ccc(NC(=O)COc2ccc(F)cc2C(=O)c2cnn(-c3ccccc3)c2)cc1	18	12	n	n	n	n	n	7.8	n	n
CSCCC(NC(=O)c1ccccc1Cl)C(=O)NCC(c1cccs1)N(C)C (stereo not given)	n	n	n	n	n	n	x	x	x	x
CC1CCC(NC(=O)c2ccc3c(c2)OCO3)CC1 (stereo not given)	15	9.0	9.1	n	n	n	n	8.6	19	n
C=CCN1C(=O)c2ccc(C(=O)N3CCN(S(=O)(=O)c4cccc([N+](=O)[O-])c4)CC3)cc2C1=O	n	n	n	n	n	n	x	x	x	x
CC(OC(=O)c1ccc(C#N)cc1)C(=O)Nc1ccc(Cl)cn1 (stereo not given)	n	n	n	n	n	n	x	x	x	x
COc1ccc2cc(-c3nc4ccccc4n3C)c(=O)oc2c1	16	6.8	4.1	n	n	n	n	n	11	n
CC(C)(C)c1ccc(C(=O)NC(=O)COC(=O)c2ccco2)cc1	n	n	n	n	n	n	x	x	x	x
Cc1ccc(C(=O)Nc2ccc3c(c2)OCCO3)o1	13	9.2	n	n	n	n	n	n	14	n
O=c1c2ccccc2[nH]c(=S)n1CC1CCCO1 (stereo not given)	n	n	n	n	n	n	x	x	x	x
Cc1cccc(NC(=S)NNC(=O)c2ccc3c(c2)OCO3)c1	18	n	3.9	n	n	n	x	x	13	n
CCC(=O)Nc1ccc(NC(=O)c2ccco2)c(OC)c1	n	n	n	n	n	n	x	x	x	x
SMILES	hgDAF12 agonist	hcDAF12 agonist	DAX1 inh-1	SMARCA2 activ	DAX1 inh-2	ssDAF12 agonist	LXRb hcDAF ctr	hcDAF12 ag	hgDAF12 ag	LXR ag 2
c1ccc(Nc2nc(-c3ccccc3)ns2)cc1	22	16	n	n	n	2.0	n	9.5	29	n
Cc1oc(-c2ccccc2Cl)nc1CS(=O)CC(=O)NCc1ccco1 (stereo not given)	n	n	n	n	n	n	x	x	x	x
COc1cccc(N=c2oc3ccccc3cc2-c2nc3ccccc3[nH]2)c1	16	15	n	n	n	2.6	n	6.7	19	n
CN(C)C=Nc1ccc2nn(-c3ccccc3)nc2c1	15	6.7	4.4	n	n	1.2	n	8.2	22	n
COc1ccc(NC(=O)CCCNC(=O)c2ccc(Cl)cc2)cc1S(=O)(=O)N1CCOCC1	n	n	n	n	n	n	x	x	x	x
COc1ccc(NC(=S)Nc2ccccn2)cc1	15	11	n	n	n	1.7	n	n	13	n
Cc1ccc(C=NNc2ccc([N+](=O)[O-])cn2)cc1	18	7.4	n	n	4.8	n	n	n	13	n
Cc1cc(C)c(C#N)c(SCc2nc3ccccc3[nH]2)n1	15	18	n	n	4.8	3.6	n	11	12	n
Nc1[nH]n(-c2ccccc2)c(=O)c1N=Nc1ccccc1[N+](=O)[O-]	n	n	n	n	n	n	x	x	x	x
O=C1NC(Cc2ccc(O)cc2)c2nc3ccccc3c(=O)n2-c2ncccc21 (stereo not given)	n	n	n	n	n	n	x	x	x	x
Cc1ccnc(NC(=O)Cc2ccc([N+](=O)[O-])cc2)c1	n	n	n	n	n	n	x	x	x	x
CC(C)(C)c1ccc2c(c1)C(=O)c1ccccc1C2=O	20	11	4.4	n	n	n	n	n	13	n
Cc1nn(CC(=O)N2CCN(C)CC2)c(=O)c2ccccc12	n	n	n	n	n	n	x	x	x	x
Cc1c(C(=O)Nc2nccs2)oc2ccccc12	18	15	n	n	4.6	3.2	n	13	25	n
O=S1(=O)CC(N2CCCC2)CN1Cc1cn(Cc2ccccc2)nn1 (stereo not given)	n	n	n	n	x	n	x	x	x	x
CC1=NC(=O)C(N=Nc2cccc(O)c2)N1c1ccccc1 (stereo not given)	14	9.3	n	n	n	n	n	12	16	n
Cc1cccc(C(=O)NCCC(=O)NCc2ccccc2Cl)c1	n	n	n	n	n	n	x	x	x	x
CC(C)c1ccc2nc(NC(=O)C3CC3)sc2c1	22	7.0	n	n	n	n	n	n	17	n
Cc1cc(C)c(S(=O)(=O)Nc2ncn[nH]2)cc1C	n	n	n	n	n	n	x	x	x	x
O=C(NCc1ccco1)c1ccc(-c2ccc3nccn3c2)cc1	n	n	n	n	x	n	x	x	x	x
CC1=CN2C(=N)/C(=C/c3ccco3)C(=O)N=C2S1	16	10	4.0	n	n	1.6	n	n	12	n
O=C(Nc1nccs1)c1ccc2ccccc2c1	21	17	n	n	n	2.2	n	14	26	n

Screening data (PubChem)
